Results from PMC7862700, “An all-to-all approach to the identification of sequence-specific readers for epigenetic DNA modifications on cytosine”.

Assays:
Assay in all cases: DAPPL (digital affinity profiling via proximity ligation, sequencing); 10 mM Tris-HCl pH 7.5, 50 mM NaCl, 1 mM DTT, 4% glycerol, room temperature, 30 min; GST-TFs on glutathione beads, 16-mer random dsDNA library, 0.1% formaldehyde crosslink after washing; high values mean tight binding
Details in all cases: protein: recombinant; tags: N-terminal GST; dsDNA, one strand shown
ELK1 = molecular target: T1, ELK1 (Homo sapiens, UniProt P19419 1-428)
T1 sequence: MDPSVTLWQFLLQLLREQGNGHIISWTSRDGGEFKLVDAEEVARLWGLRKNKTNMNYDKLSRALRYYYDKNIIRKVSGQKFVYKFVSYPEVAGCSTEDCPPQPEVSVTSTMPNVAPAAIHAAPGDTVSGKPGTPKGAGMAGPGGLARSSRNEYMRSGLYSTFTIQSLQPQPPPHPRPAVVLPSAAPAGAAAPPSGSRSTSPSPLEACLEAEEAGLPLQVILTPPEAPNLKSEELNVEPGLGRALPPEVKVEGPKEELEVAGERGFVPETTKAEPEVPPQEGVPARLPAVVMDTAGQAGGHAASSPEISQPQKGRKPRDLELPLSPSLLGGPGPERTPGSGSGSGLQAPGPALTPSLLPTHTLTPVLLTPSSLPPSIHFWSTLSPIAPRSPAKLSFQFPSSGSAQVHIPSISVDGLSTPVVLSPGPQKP
How it was run: (§1)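 Pools were built from human transcription factors expressed in yeast as GST fusions, captured on glutathione beads and DNA-barcoded, along with a tag-only sample. Incubation with 200 nmole of a 16-mer random double-stranded DNA library lasted 30 min at room temperature in Tris/NaCl/DTT/glycerol buffer, and was followed by washing, 0.1% formaldehyde crosslinking, proximity ligation, PCR amplification and Illumina NextSeq500 sequencing. Binding signal is the quotient of each hexamer's read frequency for a factor and its frequency for the tag-only sample.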

GABPA = molecular target: T2, GABPA (Homo sapiens, UniProt Q06546 1-454)
T2 sequence: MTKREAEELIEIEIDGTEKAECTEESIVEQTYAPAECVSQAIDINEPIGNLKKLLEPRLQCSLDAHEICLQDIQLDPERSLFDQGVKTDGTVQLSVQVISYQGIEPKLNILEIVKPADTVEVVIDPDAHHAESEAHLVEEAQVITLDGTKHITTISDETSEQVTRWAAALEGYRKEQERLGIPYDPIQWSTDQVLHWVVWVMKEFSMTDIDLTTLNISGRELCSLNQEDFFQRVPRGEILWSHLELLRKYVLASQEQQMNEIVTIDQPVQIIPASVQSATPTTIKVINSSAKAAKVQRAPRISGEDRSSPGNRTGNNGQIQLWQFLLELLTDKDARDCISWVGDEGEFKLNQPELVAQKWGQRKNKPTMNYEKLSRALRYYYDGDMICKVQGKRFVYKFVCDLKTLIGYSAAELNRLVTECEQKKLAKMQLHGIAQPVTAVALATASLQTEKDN
How it was run: as §1

SPIB = SPIB (Homo sapiens, UniProt Q01892 1-262)
Chain of SPIB (Q01892 whole entry): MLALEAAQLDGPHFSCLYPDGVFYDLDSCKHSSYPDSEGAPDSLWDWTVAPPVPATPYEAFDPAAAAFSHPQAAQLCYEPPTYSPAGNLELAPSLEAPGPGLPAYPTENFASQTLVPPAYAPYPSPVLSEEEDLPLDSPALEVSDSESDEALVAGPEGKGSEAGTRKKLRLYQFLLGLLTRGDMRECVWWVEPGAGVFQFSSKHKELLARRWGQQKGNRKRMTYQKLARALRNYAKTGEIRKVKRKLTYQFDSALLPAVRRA
How it was run: as §1

ETV5 = ETV5 (Homo sapiens, UniProt P41161 1-510)
Chain of ETV5 (P41161 whole entry): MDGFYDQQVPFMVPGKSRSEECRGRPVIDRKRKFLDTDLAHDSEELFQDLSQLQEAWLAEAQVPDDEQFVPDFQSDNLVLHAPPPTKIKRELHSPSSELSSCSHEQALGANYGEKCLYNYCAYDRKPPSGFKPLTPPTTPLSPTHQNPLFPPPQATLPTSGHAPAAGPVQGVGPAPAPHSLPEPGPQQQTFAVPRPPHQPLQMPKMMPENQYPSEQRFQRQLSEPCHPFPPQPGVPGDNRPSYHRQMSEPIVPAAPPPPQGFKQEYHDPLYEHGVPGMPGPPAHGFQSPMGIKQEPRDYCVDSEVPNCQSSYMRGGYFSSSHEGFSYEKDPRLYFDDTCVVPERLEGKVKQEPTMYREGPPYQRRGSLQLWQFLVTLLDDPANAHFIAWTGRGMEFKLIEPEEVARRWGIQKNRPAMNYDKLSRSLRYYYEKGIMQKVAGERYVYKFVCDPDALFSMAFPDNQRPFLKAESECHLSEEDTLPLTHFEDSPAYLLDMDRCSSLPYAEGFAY
How it was run: as §1

ELK4 = molecular target: T3, ELK4 (Homo sapiens, UniProt P28324-2 1-405)
T3 sequence: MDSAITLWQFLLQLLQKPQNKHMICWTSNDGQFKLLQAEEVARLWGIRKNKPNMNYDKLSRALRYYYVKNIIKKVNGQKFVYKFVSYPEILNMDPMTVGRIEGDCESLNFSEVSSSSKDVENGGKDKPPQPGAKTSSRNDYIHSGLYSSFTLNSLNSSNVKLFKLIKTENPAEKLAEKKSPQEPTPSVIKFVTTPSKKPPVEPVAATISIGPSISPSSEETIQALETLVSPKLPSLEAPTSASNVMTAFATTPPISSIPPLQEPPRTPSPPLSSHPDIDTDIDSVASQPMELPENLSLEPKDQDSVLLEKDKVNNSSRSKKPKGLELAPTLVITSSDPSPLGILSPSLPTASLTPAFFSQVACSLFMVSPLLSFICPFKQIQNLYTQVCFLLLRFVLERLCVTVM
How it was run: as §1

ELF3 = molecular target: T4, ELF3 (Homo sapiens, UniProt P78545 1-371)
T4 sequence: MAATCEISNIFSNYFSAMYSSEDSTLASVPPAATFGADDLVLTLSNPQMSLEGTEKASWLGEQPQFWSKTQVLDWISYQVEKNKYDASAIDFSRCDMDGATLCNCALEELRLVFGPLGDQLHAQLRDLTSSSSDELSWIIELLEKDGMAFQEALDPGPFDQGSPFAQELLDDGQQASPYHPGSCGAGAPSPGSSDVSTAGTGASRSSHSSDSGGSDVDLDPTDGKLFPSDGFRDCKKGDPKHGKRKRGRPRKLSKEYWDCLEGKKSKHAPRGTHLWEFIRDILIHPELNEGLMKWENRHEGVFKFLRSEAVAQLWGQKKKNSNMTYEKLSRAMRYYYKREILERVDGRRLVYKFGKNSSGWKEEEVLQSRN
How it was run: as §1

ETV1 = ETV1 (Homo sapiens, UniProt P50549 1-477)
Chain of ETV1 (P50549 whole entry): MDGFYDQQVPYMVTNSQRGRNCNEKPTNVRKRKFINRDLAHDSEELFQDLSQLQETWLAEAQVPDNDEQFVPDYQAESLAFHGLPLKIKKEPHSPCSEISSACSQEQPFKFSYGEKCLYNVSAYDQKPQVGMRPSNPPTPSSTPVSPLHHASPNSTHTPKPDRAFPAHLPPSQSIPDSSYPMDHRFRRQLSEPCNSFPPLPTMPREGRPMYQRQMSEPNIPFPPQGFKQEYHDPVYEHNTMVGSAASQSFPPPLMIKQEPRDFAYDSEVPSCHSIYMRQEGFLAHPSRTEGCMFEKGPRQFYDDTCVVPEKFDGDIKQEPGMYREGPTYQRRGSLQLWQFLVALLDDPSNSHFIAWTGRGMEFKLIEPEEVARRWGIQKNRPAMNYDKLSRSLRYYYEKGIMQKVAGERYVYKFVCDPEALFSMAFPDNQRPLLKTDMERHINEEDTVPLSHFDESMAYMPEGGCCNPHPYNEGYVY
How it was run: as §1

ETV3L = molecular target: T5, ETV3L (Homo sapiens, UniProt Q6ZN32 1-361)
T5 sequence: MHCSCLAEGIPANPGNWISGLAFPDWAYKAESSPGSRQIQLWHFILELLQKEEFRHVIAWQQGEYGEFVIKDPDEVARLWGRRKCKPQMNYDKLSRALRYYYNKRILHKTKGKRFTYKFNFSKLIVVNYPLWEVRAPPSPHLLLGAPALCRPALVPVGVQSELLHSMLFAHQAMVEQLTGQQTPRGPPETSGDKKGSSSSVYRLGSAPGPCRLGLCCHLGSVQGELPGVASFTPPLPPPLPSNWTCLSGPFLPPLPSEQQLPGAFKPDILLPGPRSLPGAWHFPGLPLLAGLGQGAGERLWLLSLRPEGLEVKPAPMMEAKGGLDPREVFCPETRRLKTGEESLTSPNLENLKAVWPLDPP
How it was run: as §1

ETS2 = molecular target: T6, ETS2 (Homo sapiens, UniProt P15036 1-469)
T6 sequence: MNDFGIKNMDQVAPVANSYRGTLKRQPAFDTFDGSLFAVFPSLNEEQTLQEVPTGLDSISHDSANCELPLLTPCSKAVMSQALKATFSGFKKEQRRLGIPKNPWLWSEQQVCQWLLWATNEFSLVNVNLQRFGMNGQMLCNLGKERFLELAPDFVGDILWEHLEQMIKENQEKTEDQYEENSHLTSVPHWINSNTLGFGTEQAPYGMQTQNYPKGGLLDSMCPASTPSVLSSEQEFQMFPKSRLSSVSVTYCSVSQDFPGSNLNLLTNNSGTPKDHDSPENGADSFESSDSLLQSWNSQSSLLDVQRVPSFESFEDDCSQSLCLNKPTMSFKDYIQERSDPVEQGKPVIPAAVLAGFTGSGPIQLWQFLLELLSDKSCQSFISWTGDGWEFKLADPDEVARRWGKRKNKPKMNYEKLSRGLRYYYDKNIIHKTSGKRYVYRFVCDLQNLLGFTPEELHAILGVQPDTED
How it was run: as §1

SPDEF = molecular target: T7, SPDEF (Homo sapiens, UniProt O95238 1-335)
T7 sequence: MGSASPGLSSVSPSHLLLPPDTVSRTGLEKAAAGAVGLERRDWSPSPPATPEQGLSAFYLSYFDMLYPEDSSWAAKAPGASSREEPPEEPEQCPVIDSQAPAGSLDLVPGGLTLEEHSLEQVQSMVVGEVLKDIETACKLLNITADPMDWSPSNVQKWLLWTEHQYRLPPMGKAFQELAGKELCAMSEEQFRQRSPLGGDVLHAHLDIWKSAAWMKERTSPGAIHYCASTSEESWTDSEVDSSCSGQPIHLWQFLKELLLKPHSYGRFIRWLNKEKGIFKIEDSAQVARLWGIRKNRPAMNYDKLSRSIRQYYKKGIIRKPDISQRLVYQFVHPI
How it was run: as §1

ETV7 = molecular target: T8, ETV7 (Homo sapiens, UniProt Q9Y603 1-341)
T8 sequence: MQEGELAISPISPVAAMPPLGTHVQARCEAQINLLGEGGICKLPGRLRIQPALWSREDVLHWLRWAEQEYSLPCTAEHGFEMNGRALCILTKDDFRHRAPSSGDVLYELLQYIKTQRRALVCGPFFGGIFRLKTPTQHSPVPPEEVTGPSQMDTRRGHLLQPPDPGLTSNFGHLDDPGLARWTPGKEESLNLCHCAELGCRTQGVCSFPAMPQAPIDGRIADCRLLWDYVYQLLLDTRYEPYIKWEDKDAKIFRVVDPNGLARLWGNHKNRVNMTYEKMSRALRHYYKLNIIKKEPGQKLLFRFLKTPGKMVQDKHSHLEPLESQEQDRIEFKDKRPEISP
How it was run: as §1

ETV3 = molecular target: T9, ETV3 (Homo sapiens, UniProt P41162-2 1-143)
T9 sequence: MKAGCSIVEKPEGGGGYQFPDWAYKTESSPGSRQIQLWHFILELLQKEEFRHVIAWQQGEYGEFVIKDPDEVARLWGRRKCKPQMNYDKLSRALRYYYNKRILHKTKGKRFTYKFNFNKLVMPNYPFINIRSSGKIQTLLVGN
How it was run: as §1

ETV6 = ETV6 (Homo sapiens, UniProt P41212 1-452)
Chain of ETV6 (P41212 whole entry): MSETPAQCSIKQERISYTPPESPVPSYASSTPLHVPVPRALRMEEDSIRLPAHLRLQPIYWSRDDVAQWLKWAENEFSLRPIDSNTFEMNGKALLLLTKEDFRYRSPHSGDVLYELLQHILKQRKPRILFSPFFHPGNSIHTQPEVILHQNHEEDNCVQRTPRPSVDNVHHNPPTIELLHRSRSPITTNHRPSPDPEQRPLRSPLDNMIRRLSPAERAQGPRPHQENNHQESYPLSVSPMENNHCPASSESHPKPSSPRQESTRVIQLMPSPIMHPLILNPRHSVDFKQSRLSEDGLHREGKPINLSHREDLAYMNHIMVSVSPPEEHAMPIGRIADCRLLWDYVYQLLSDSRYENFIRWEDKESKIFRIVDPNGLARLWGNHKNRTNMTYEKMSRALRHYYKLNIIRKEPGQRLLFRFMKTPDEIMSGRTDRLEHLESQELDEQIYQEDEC
How it was run: as §1

In the case of CGTTTG, the binding signal (ELK1) is reported as 1.03 fold enrichment (6-mer frequency, TF over GST control), the binding signal (GABPA) is reported as 1.03 fold enrichment (6-mer frequency, TF over GST control) and the binding signal (SPIB) is reported as 1.06 fold enrichment (6-mer frequency, TF over GST control). For the same sequence, the binding signal (ETV5) was 1.01 fold enrichment (6-mer frequency, TF over GST control), the binding signal (ELK4) was 1.07 fold enrichment (6-mer frequency, TF over GST control) and the binding signal (ELF3) was 1.02 fold enrichment (6-mer frequency, TF over GST control). For the same sequence, the binding signal (ETV1) was 1.06 fold enrichment (6-mer frequency, TF over GST control), the binding signal (ETV3L) was 1 fold enrichment (6-mer frequency, TF over GST control) and the binding signal (ETS2) was 1.06 fold enrichment (6-mer frequency, TF over GST control). The binding signal (SPDEF) was 1.01 fold enrichment (6-mer frequency, TF over GST control), the binding signal (ETV7) was 1.21 fold enrichment (6-mer frequency, TF over GST control) and the binding signal (ETV3) was 1.08 fold enrichment (6-mer frequency, TF over GST control). For the same sequence, the binding signal (ETV6) was 1.01 fold enrichment (6-mer frequency, TF over GST control).
